A short description of assay [1]: ATG_GLI_CIS: Attagene CIS-FACTORIAL HepG2 Assay for human Zinc Finger Protein GLI1 (AID 2282945). The note with it: HepG2, Attagene cis-factorial reporter mRNA, GLI element; actives raise or lower the signal. In a few lines:
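Bidirectional curve fits relative to DMSO, using reporter mRNA levels from RT-PCR plus capillary electrophoresis. Cells were HepG2 transiently carrying cis-regulated reporter constructs, harvested 24 h after dosing.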

The target in assay [2] is Bile acid receptor (Homo sapiens) (UniProt Q96RI1). The experiment in a line: ATG_IR1_CIS: Attagene CIS-FACTORIAL HepG2 Assay for human Nuclear Receptor Subfamily 1 Group H Member 4 (NR1H4), IR1 submotif (AID 2282946). The note with it: IR1 reporter transcription, actives raise or lower the signal. Put shortly:
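Cells (human HepG2) carry transiently transfected cis-promoter reporter transcription units. Compounds are incubated 24 h, total RNA is reverse-transcribed and amplified, and labelled fragments are resolved by capillary electrophoresis. Curves use DMSO as baseline.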

The nature of assay [3]: ATG_GRE_CIS: Attagene CIS-FACTORIAL HepG2 Assay for human Glucocorticoid Response Elements (GRE) (AID 2282947). The note with it: HepG2 GRE cis-reporter, Attagene multiplex mRNA; actives raise or lower the signal. Put shortly:
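Assay uses human hepatoma HepG2 cells transfected with cis-promoter reporter units, exposed 24 h. mRNA from reporters detected by RT-PCR plus capillary electrophoresis; DMSO serves as negative control and baseline.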

A short description of assay [4]: ATG_ISRE_CIS: Attagene CIS-FACTORIAL HepG2 Assay for human Interferon Regulatory Factor 1 (IRF1) binding to an Interferon-Stimulated Response Element (ISRE) (AID 2282948). The note with it: HepG2 ISRE cis-reporter (Attagene), mRNA transcription readout; actives raise or lower the signal. Put shortly:
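Transiently transfected HepG2 cells carrying cis-element reporter units, dosed 24 hours. Reporter mRNA quantified by RT-PCR, fluorescent primer extension, HpaI digestion and capillary electrophoresis. Bidirectional fitting relative to DMSO.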

Assay [5] in a line: ATG_M_06_CIS: Attagene CIS-FACTORIAL HepG2 Assay for M06 Transcription Factor (Internal Marker) (AID 2282950). Conditions: HepG2 Attagene CIS-FACTORIAL M06 internal marker reporter; actives raise or lower the signal. Put shortly:
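Internal background marker within multiplexed cis-reporter HepG2 system. Cells transiently transfected, dosed 24 h; reporter mRNA measured by RT-PCR, HpaI digestion and capillary electrophoresis. Bidirectional fit relative to DMSO.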

In assay [6] the target is Hypoxia-inducible factor 1-alpha (Homo sapiens) (UniProt Q16665). Nature of the assay: ATG_HIF1a_CIS: Attagene CIS-FACTORIAL HepG2 Assay for human Hypoxia Inducible Factor 1 (HIF1A) (AID 2282951). The note with it: HepG2 Attagene cis-factorial HIF1a reporter transcription; actives raise or lower the signal. Put shortly: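 HepG2, transient cis-reporter library, 24 h dosing. RNA → RT (oligo dT) → PCR → 6-FAM primer extension → HpaI → CE. Bidirectional curve fit vs DMSO.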

In assay [7] the target is Hepatocyte nuclear factor 6 (Homo sapiens) (UniProt Q9UBC0). Nature of the assay: ATG_HNF6_CIS: Attagene CIS-FACTORIAL HepG2 Assay for human Hepatocyte Nuclear Factor 6 (HNF6) (AID 2282952). The note with it: HepG2 Attagene cis-factorial HNF6 reporter transcription; actives raise or lower the signal. Put shortly: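 HepG2 cells transiently transfected with cis-element-driven multiplexed reporter units measuring endogenous transcription factor activity. After 24 h exposure, reporter mRNA quantified by RT-PCR, FAM-labelled fragments and capillary electrophoresis; bidirectional fitting versus DMSO.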

In assay [8] the target is Heat shock factor protein 1 (Homo sapiens) (UniProt Q00613). Nature of the assay: ATG_HSE_CIS: Attagene CIS-FACTORIAL HepG2 Assay for human Heat Shock Transcription Factor 1 (HSE) (AID 2282953). Conditions: HepG2 HSE cis-reporter, Attagene RNA transcription; actives raise or lower the signal. Put shortly:
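HepG2 cells transfected with cis-promoter reporter units sensing endogenous transcription factor activity; reporter mRNA quantified 24 h post-dose by RT-PCR and capillary electrophoresis of 6-FAM-labelled products. Bidirectional fitting against DMSO.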

A short description of assay [9]: ATG_MRE_CIS: Attagene CIS-FACTORIAL HepG2 Assay for human Metal Responsive Element (MRE) (AID 2282954). Conditions: HepG2 MRE cis-reporter transcription, Attagene multiplex; actives raise or lower the signal. In a few lines:
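After a 24 h chemical exposure, transiently transfected HepG2 cells yield RNA whose reporter sequences are amplified, FAM-labelled and sized by capillary electrophoresis. Curves are fitted bidirectionally relative to DMSO.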

The nature of assay [10]: ATG_PBREM_CIS: Attagene CIS-FACTORIAL HepG2 Assay for human Phenobarbital-responsive Enhancer Module (PBREM) (AID 2282955). Conditions: HepG2 PBREM cis-reporter, Attagene multiplexed transcription; actives raise or lower the signal. In a few lines: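 HepG2, transient MRTU transfection, 24 h dosing; RNA → oligo(dT) RT → PCR → 6-FAM extension → HpaI → CE. Bidirectional fit vs DMSO.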

For assay [11], the target named is Paired box protein Pax-6 (Homo sapiens) (UniProt P26367). The experiment in a line: ATG_Pax6_CIS: Attagene CIS-FACTORIAL HepG2 Assay for human Paired Box 6 (PAX6) (AID 2282956). Conditions: HepG2 CIS-FACTORIAL PAX6 reporter transcription, RNA readout; actives raise or lower the signal. In a few lines: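 HepG2 cells transiently transfected with cis-promoter-driven multiplexed reporter units sensing endogenous transcription factor activity; 24 h chemical exposure. Reporter mRNA quantified by RT-PCR, 6-FAM labelling, HpaI digestion and capillary electrophoresis; bidirectional fit versus DMSO baseline.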

Assay [12] can be described thus: ATG_PXRE_CIS: Attagene CIS-FACTORIAL HepG2 Assay for human Pregnane X Receptor Element (PXRE) (AID 2282957). Conditions: HepG2 Attagene CIS-FACTORIAL PXRE reporter, mRNA; actives raise or lower the signal. In a few lines: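 HepG2 cells transiently transfected with cis-element-driven multiplexed reporter units; after 24 h chemical exposure, reporter mRNA measured by RT-PCR, 6-FAM labelling, HpaI digestion and capillary electrophoresis. Bidirectional fitting relative to DMSO.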

Assay [13] can be described thus: ATG_Sox_CIS: Attagene CIS-FACTORIAL HepG2 Assay for human SRY-box transcription factor (SOX) (AID 2282960). The note with it: HepG2 Attagene cis-factorial SOX reporter, mRNA; actives raise or lower the signal. Put shortly:
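Cells were transfected with reporter constructs under cis-regulatory promoters, then exposed to chemicals for 24 h. Reporter transcripts were quantified by fluorescence after RT-PCR and capillary electrophoresis; activity was fitted in both directions against DMSO.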

Assay [14] deals with Transcription factor Sp1 (Homo sapiens) (UniProt P08047). Nature of the assay: ATG_Sp1_CIS: Attagene CIS-FACTORIAL HepG2 Assay for human Specificity Protein 1 (Sp1) (AID 2282961). The note with it: HepG2 Sp1 cis-reporter transcription, actives raise or lower the signal. Put shortly: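 Measures mRNA induction of an Sp1-linked reporter in HepG2 cells 24 h post-dosing. Multiplexed reporters read by RT-PCR and capillary electrophoresis; DMSO serves as negative control and baseline.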

Assay [15] is described as follows: ATG_SREBP_CIS: Attagene CIS-FACTORIAL HepG2 Assay for human Sterol Regulatory Element Binding (SREBP) (AID 2282962). Conditions: HepG2 Attagene cis-factorial SREBP reporter, mRNA; actives raise or lower the signal. Put shortly: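 HepG2 cells transiently transfected with multiplexed cis-promoter reporter units sensing endogenous transcription factors; reporter mRNA measured 24 h after dosing by RT-PCR, 6-FAM labeling, HpaI digestion and capillary electrophoresis. Bidirectional fit versus DMSO.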

The target in assay [16] is Signal transducer and activator of transcription 3 (Homo sapiens) (UniProt P40763). The experiment in a line: ATG_STAT3_CIS: Attagene CIS-FACTORIAL HepG2 Assay for human Signal Transducer and Activator of Transcription 3 (STAT3) (AID 2282963). Conditions: HepG2, Attagene cis-factorial STAT3 reporter transcription; actives raise or lower the signal. Put shortly: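 After a 24 h compound incubation, total RNA from MRTU-transfected HepG2 cells was converted to cDNA and reporter sequences PCR-amplified, labelled and profiled by capillary electrophoresis. Gain and loss of signal were referenced to DMSO.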

A short description of assay [17]: ATG_TA_CIS: Attagene CIS-FACTORIAL HepG2 Assay for human TA Basal Promoter (AID 2282964). The note with it: HepG2 Attagene CIS-factorial TA basal promoter reporter; actives raise or lower the signal. In a few lines: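 HepG2 cells transiently transfected with multiple reporter units under cis promoter elements, reporting endogenous transcription factor activity; this endpoint tracks the TA basal promoter as background control. Reporter mRNA after 24 h dosing measured by RT-PCR/capillary electrophoresis; bidirectional fits versus DMSO.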

Assay [18] can be described thus: ATG_M_32_CIS: Attagene CIS-FACTORIAL HepG2 Assay for M32 Transcription Factor (Internal Marker) (AID 2282949).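 Further: background control marker of the multiplexed CIS panel rather than a real target.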 The note with it: HepG2 Attagene cis-factorial M32 reporter, mRNA; actives raise or lower the signal. Put shortly:
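Internal background marker read-out: RT-PCR/capillary electrophoresis fluorescence of reporter transcripts from transiently transfected HepG2 cells after 24 h chemical exposure. Activity fitted bidirectionally relative to DMSO negative control.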

The nature of assay [19]: ATG_PPRE_CIS: Attagene CIS-FACTORIAL HepG2 Assay for human Peroxisome Proliferator-activated Response Element (PPRE) (AID 2282958). Conditions: HepG2 PPRE cis-element reporter, Attagene transcription factor profiling; actives raise or lower the signal. Put shortly:
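Transcript-level reporter induction in transfected HepG2 cells after 24 h chemical exposure, quantified by fluorescence from RT-PCR products separated by capillary electrophoresis.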

Assay [20] can be described thus: ATG_RORE_CIS: Attagene CIS-FACTORIAL HepG2 Assay for human RAR-related Orphan Receptor Element (RORE) (AID 2282959). Conditions: HepG2 Attagene cis-factorial RORE reporter, mRNA; actives raise or lower the signal. Put shortly:
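Multiplexed reporter assay measuring mRNA induction from a cis promoter element in transiently transfected HepG2 cells after 24 h treatment. Detection via RT-PCR and capillary electrophoresis fluorescence; DMSO serves as baseline.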

Molecules are shown by their SMILES. Activity calls are given as the source filed them. How the source made its calls: active means hit-call score of the fitted dose curve at least 0.9, where 1 is the maximum; inactive means score below 0.9.

Hypoxia-inducible factor 1-alpha (Homo sapiens), sequence (Q16665 whole entry, looked up): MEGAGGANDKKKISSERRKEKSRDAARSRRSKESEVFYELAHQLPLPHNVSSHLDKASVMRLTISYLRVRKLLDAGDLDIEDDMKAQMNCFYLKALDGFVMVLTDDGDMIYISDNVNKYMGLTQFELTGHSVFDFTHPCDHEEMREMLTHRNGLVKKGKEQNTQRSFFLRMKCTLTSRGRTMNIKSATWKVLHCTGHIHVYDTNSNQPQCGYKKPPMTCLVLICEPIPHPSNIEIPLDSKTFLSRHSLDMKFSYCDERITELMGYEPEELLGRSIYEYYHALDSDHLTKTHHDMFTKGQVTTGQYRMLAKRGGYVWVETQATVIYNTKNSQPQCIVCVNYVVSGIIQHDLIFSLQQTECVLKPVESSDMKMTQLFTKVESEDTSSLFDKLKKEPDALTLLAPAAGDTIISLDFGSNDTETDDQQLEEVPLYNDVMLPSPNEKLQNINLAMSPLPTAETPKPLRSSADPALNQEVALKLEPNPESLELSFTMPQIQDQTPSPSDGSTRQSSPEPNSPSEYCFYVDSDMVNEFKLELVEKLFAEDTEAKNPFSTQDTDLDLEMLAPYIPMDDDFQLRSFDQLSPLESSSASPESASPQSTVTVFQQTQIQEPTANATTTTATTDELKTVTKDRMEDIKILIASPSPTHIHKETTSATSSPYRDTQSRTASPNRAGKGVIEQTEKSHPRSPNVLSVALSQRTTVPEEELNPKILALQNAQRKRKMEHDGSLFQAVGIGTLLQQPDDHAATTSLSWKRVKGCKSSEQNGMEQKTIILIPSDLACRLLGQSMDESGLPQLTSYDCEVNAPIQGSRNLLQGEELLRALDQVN
Hepatocyte nuclear factor 6 (Homo sapiens), sequence (Q9UBC0 whole entry, looked up, the tested form may be a part): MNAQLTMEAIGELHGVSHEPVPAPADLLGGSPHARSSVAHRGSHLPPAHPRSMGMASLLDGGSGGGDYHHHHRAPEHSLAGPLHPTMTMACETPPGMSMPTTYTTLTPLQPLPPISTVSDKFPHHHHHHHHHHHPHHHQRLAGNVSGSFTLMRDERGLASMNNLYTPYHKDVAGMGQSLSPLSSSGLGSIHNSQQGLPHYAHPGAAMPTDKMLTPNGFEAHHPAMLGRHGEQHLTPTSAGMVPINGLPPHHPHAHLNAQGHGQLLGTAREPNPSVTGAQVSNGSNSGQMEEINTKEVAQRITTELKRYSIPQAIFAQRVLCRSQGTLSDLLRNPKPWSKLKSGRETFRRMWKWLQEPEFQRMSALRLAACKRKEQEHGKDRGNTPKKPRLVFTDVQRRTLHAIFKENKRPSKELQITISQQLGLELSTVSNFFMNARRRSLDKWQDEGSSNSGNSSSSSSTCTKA
Paired box protein Pax-6 (Homo sapiens), sequence (P26367 whole entry, looked up): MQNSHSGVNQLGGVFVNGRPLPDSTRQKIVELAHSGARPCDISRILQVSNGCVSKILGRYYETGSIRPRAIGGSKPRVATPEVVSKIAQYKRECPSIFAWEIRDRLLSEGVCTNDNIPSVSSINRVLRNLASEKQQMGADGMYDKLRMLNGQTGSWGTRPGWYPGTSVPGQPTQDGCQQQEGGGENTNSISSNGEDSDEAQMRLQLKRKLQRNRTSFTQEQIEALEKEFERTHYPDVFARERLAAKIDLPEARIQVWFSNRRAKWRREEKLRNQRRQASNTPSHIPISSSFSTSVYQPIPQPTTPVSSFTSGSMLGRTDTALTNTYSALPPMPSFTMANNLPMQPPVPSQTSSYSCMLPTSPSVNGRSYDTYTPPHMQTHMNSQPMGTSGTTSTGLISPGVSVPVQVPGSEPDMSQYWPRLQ
Transcription factor Sp1 (Homo sapiens), sequence (P08047 whole entry, looked up): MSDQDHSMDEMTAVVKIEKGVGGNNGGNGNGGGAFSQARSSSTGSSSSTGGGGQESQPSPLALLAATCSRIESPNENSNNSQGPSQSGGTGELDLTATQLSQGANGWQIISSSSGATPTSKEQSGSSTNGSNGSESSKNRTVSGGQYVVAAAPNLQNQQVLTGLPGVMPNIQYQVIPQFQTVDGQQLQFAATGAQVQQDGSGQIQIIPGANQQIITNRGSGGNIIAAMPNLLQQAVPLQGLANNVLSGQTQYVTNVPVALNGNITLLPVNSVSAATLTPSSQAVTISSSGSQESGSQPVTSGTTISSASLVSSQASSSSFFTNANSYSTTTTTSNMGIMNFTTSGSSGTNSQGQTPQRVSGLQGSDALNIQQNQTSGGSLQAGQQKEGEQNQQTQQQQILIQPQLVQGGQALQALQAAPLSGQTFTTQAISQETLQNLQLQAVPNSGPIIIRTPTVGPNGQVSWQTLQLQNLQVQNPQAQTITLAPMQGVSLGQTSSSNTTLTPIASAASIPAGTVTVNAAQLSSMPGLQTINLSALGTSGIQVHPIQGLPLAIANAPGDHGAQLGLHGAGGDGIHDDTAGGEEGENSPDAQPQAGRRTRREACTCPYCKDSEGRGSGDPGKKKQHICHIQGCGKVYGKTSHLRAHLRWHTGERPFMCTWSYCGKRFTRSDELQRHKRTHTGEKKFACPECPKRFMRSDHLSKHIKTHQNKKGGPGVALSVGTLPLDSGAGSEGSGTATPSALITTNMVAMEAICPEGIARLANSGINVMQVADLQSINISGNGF
Bile acid receptor (Homo sapiens), sequence (Q96RI1 whole entry, looked up, the tested form may be a part): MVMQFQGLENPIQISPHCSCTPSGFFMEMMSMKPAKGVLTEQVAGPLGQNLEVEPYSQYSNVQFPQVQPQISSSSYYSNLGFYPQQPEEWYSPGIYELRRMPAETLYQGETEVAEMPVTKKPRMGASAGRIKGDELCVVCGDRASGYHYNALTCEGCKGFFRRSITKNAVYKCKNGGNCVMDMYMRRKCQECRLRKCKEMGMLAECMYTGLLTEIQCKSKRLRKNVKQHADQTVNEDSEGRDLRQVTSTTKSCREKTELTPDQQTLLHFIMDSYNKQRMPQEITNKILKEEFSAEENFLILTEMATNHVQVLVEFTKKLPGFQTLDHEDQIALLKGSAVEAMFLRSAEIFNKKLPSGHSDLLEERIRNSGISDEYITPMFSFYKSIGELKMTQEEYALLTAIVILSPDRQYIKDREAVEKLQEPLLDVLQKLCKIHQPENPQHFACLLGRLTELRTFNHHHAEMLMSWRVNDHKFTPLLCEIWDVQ
Heat shock factor protein 1 (Homo sapiens), sequence (Q00613 whole entry, looked up): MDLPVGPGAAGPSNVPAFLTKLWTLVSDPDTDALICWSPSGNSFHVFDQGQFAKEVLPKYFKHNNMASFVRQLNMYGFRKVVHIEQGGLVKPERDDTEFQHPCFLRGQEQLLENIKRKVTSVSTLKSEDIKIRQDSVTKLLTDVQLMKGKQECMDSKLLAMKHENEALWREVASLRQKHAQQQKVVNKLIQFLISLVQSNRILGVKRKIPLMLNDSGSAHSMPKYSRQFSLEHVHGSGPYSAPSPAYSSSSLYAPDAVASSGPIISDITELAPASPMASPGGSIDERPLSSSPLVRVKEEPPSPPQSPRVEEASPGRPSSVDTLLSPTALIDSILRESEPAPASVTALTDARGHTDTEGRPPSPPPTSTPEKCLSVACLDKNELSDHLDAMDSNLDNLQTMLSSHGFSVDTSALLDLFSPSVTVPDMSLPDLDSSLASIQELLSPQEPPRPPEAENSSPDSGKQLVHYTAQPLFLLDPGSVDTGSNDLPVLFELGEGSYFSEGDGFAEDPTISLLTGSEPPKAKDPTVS
Signal transducer and activator of transcription 3 (Homo sapiens), sequence (P40763 whole entry, looked up): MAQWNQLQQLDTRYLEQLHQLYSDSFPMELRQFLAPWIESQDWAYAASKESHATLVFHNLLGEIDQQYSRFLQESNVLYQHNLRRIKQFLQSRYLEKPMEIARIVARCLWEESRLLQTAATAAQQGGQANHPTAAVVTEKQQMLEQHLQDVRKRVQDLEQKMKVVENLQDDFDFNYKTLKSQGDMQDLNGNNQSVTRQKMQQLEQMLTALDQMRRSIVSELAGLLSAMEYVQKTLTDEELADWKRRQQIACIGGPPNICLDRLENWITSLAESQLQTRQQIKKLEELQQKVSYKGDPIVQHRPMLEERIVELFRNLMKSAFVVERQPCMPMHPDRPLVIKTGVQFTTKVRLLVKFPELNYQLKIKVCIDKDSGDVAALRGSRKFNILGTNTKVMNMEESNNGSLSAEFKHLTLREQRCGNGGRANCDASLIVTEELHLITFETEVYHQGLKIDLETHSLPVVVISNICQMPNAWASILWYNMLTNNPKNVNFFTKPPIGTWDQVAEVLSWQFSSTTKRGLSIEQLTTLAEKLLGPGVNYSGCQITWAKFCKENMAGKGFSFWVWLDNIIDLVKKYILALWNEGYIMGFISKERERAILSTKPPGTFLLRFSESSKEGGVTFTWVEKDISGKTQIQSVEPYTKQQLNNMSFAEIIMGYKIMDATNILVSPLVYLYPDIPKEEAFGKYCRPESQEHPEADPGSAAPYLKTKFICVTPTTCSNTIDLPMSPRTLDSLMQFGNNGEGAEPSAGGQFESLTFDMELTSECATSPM

In the case of `Cc1cc(NC(=O)C(=O)O)cc(C)c1Oc1ccc(O)c2c1CCC2`, the call in assay [1], in [2], in assay [3], in assay [4], in assay [5] and in assay [6] was inactive. In addition, the call in assay [7], in assay [8], in [9], in assay [10], in [11] and in assay [12] was inactive. Also, the call in assay [13], in assay [14], in assay [15], in assay [16] and in assay [17] was inactive.
Turning to `O=C(O)Cc1ccccc1Nc1c(Cl)cccc1Cl`, the outcome in assay [1], in [2], in [4], in assay [18], in assay [5] and in assay [6] was inactive. Also, the compound was classed as inactive in [7], in assay [8], in [9], in assay [10], in [11] and in assay [19]. The call in assay [20], in assay [14], in assay [15], in [16] and in assay [17] was inactive. For the same compound, the AC50 in [12] was 25.8 µM (active).
With `O=c1[nH]cc(F)c(=O)[nH]1`, the call in assay [1], in assay [2], in assay [3], in [4], in assay [5] and in assay [7] was inactive. For the same compound, the result in assay [8], in assay [9], in assay [11], in [12], in assay [19] and in assay [13] was inactive. Also, the result in assay [14], in [16] and in [17] was inactive. The AC50 in assay [15] is 18.3 µM (active).
As for `CC(=O)OCCOCCOCCOC(C)=O`, the compound was called inactive in [1], in assay [2], in [4], in assay [5], in [7] and in [8]. For the same compound, the compound was called inactive in assay [9], in assay [10], in assay [11], in [12], in [19] and in [20]. The compound was classed as inactive in assay [14], in [15], in [16] and in [17]. Further, the AC50 in [6] is 39.4 µM (active).

What is called AC50 is the midpoint of the concentration-response curve, whichever way the signal moves.
